PubChem BioAssay AID1745853 (National Center for Advancing Translational Sciences (NCATS), 2022)
The whole screen tested about 25,000 compounds, of which about 970 (3.9%) were called active. Inconclusive results (about 8%) are left out. How the calls were made is not given here. This excerpt belongs to a sample that is enriched for actives.

How the values were obtained:
Assay in all cases: Primary Screen for Target Class Profiling of Small Molecule Inhibitors of Methyltransferases
[1] = target: Catechol O-methyltransferase (Homo sapiens) (UniProt P21964); conditions: purified enzyme, MTase-Glo SAH luminescence; activity change, negative = inhibition: at 40 µM, stronger effect = lower value; outcome: 40 uM
Catechol O-methyltransferase (Homo sapiens), sequence (P21964 whole entry, looked up): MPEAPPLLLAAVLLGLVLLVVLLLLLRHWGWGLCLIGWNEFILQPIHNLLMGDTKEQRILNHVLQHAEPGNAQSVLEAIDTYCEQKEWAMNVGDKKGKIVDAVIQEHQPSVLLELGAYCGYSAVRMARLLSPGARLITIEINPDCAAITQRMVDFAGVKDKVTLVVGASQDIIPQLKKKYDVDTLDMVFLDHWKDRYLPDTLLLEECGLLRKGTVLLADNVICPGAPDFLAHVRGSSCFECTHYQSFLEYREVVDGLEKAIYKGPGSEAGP
Summary of the method: (§1)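 Each enzyme was assayed with SAM and its substrate. SAH formation detected by MTase-Glo luminescence; single-point 40 uM screen[…].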

[2] = target: Glycine N-methyltransferase (Homo sapiens) (UniProt Q14749); conditions: purified enzyme, MTase-Glo SAH luminescence; measured here: GNMT inhibition; at 40 µM; stronger effect = lower value
Glycine N-methyltransferase (Homo sapiens), sequence (Q14749 whole entry, looked up): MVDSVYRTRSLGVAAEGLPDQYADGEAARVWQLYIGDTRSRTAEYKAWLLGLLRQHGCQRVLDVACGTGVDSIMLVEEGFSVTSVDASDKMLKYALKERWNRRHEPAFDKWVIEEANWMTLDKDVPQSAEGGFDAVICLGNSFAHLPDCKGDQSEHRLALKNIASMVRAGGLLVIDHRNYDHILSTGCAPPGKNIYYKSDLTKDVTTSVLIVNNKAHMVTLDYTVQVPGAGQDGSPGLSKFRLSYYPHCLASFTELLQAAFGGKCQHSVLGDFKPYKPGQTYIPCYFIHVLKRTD
Summary of the method: as §1

[3] = target: Guanidinoacetate N-methyltransferase (Homo sapiens) (UniProt Q14353); conditions: purified enzyme, MTase-Glo SAH luminescence; measured here: GAMT inhibition; at 40 µM; stronger effect = lower value
Summary of the method: as §1

[4] = target: Histamine N-methyltransferase (Homo sapiens) (UniProt P50135); conditions: purified enzyme, MTase-Glo SAH luminescence; measured here: HNMT inhibition; at 40 µM; stronger effect = lower value
Histamine N-methyltransferase (Homo sapiens), sequence (P50135 whole entry, looked up): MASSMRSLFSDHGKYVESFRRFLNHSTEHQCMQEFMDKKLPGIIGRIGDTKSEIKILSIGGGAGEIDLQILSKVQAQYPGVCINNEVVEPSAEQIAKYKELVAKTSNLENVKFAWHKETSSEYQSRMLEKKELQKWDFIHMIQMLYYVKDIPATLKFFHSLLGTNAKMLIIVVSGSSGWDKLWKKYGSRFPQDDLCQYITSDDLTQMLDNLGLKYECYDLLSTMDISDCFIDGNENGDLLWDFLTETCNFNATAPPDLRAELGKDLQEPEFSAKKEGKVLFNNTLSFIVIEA
Summary of the method: as §1

[5] = target: Nicotinamide N-methyltransferase (Homo sapiens) (UniProt P40261); conditions: purified enzyme, MTase-Glo SAH luminescence; measured here: NNMT inhibition; at 40 µM; stronger effect = lower value
Nicotinamide N-methyltransferase (Homo sapiens), sequence (P40261 whole entry, looked up): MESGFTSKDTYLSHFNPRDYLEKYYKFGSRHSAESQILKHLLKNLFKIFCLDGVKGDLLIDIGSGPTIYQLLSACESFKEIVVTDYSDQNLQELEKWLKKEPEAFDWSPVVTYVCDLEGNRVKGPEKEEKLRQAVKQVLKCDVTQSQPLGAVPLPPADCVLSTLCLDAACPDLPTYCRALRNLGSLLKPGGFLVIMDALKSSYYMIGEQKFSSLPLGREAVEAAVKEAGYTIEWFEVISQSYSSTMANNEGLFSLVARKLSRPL
Summary of the method: as §1

[6] = target: Phenylethanolamine N-methyltransferase (Homo sapiens) (UniProt P11086); conditions: purified enzyme, MTase-Glo SAH luminescence; measured here: PNMT inhibition; at 40 µM; stronger effect = lower value
Phenylethanolamine N-methyltransferase (Homo sapiens), sequence (P11086 whole entry, looked up): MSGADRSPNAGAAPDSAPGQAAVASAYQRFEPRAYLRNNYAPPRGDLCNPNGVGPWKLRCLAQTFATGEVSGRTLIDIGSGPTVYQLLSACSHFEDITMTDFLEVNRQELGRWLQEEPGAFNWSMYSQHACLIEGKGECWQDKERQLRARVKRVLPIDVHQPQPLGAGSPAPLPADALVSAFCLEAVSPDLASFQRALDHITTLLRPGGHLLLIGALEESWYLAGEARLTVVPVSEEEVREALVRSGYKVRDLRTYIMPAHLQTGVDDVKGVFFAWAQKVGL
Summary of the method: as §1
On the % scale 0 is the no-effect control and ±100 the full control effect.

SMILES | activity change, negative = inhibition [1] | activity change, negative = inhibition [2] | activity change, negative = inhibition [3] | activity change, negative = inhibition [4] | activity change, negative = inhibition [5] | activity change, negative = inhibition [6]
CCOC(=O)c1cc2n(n1)CC(C)(C(=O)NCc1ccccc1)N(CCCc1ccccc1)C2=O (stereo not given) | -0.428% (inactive) | 1.98% | 0% | 4.53% | -4.41% | 0.451%
CCOc1ccccc1CN1C(=O)c2ccc(-c3ccco3)n2CC1(C)C(=O)NC1CCCCC1 (stereo not given) | 5.26% (inactive) | -1.1% | 0% | 5.47% | 3.87% | 0.061%
CC(C)(C)c1ccc(C(=O)Nc2cc(Cl)c(Br)cc2C(=O)O)cc1 | -7.23% (active) | -49.9% | -17.8% | -39.8% | -69% | -27.1%
Cc1nn(-c2ccccc2)c2c1C(C)N(C1CCN(C(=O)NC3CCCC3)C1)C2=O (stereo not given) | -10.5% (inactive) | -9.42% | -11.7% | -6.3% | -12.4% | -12%
CCC(=O)N1Cc2ccccc2OC2(CCN(C(C)C)CC2)C1 | -1.54% (inactive) | -3.35% | -0.819% | 0.171% | -3.98% | -4.26%
COc1ccc(C2Cn3nnc(-c4noc(C5CCC5)n4)c3CO2)cc1 (stereo not given) | -14.4% (inactive) | -9.87% | -9.12% | -7.42% | -17.1% | -12.5%
COc1ccc(CN2C(=O)c3ccc(-c4ccco4)n3CC2(C)C(=O)NC2CCCCCC2)cc1 (stereo not given) | -2.99% (inactive) | -14.7% | 0.968% | -7.66% | -8.88% | -4.52%
CCC(C)(C)NC(=O)c1cccc2c1CCN2C(=O)Nc1ccc(C)cc1 | -3.57% (inactive) | -1.49% | -2.95% | 1.94% | -7.5% | -2.44%
CCN(CC)CCCCNc1ncc2cc(-c3c(Cl)cccc3Cl)c(NC(=O)NC(C)(C)C)nc2n1 | -1.2% (active) | -7.18% | 10.6% | -54.9% | -20.4% | 0.23%
CC1CCCC(NC(=O)C2(C)Cn3c(nc4ccccc43)C(=O)N2Cc2ccc(Cl)cc2)C1C (stereo not given) | 1.59% (inactive) | -0.93% | 1.75% | 0.57% | 2.43% | -2.27%
COCCN1CC2(CCC1=O)CCN(C(=O)[C@@H]1C[C@@H](O)CN1)CC2 | 4.29% (inactive) | -0.827% | -1.32% | 1.21% | 0.29% | -19.8%
Cc1ccc(COc2ccc3c(-c4ccccc4)cc(=O)oc3c2)cc1 | 1.55% (inactive) | -1.02% | 8.91% | 3.98% | 6.08% | -3.92%
O=S(=O)(c1ccc2[nH]c3c(c2c1)CCCC3)N1CCN(Cc2ccccc2)CC1 | 4.94% (inactive) | 5.6% | 0% | 5.93% | 5.54% | 4.34%
O=C(/C=C/c1ccc(CN(CCO)CCc2c[nH]c3ccccc23)cc1)NO | 19.6% (active) | -17.2% |  | -68.8% | -31% | 12.3%
CNC(=O)[C@@H]1CN(C(=O)c2ccc(OC)cc2C)C[C@H]1COC | -1.84% (inactive) | -2.55% | -4.79% | -1.32% | -3.85% | -0.512%
CC(C)Cn1c(=O)c2ccccc2n2c(CCC(=O)N3CCN(c4cccc(Cl)c4)CC3)nnc12 | -9.54% (active) | -27.4% | -4.12% | -10.4% | -53.7% | -12.4%
O=C(NCC1CCCCC1)c1cc(-c2cc(Cl)cc(Cl)c2)c2nncn2n1 | -5.12% (inactive) | -8.77% | -5.46% | -7.54% | -13.3% | -2.36%
Clc1cc(NCc2ccccn2)n2nccc2n1 | -4.71% (inactive) | -11.1% | -2.25% | -0.734% | -13.1% | 6.59%
CCOC(=O)c1ccc(N2C(=O)CSc3c(c4ccccc4n3C)C2C(=O)NCc2ccccc2)cc1 (stereo not given) | 8.93% (inactive) | 13.6% | 0.807% | 10.5% | 10.6% | 10.2%
COc1ccccc1CNC(=O)c1nn(CC2CC2)c2c1CNCC2 | -8.87% (inactive) | -6.08% | -7.04% | -9.87% | -14.1% | -12.2%
COCCn1c2c(c(=O)n1-c1ccccc1)CCN(Cc1cccc(C#N)c1)C2 | -2.46% (inactive) | -6.45% | -6.81% | -9.66% | -7.68% | -4.57%
C[C@@H]1C[C@H]2O[C@@]3(O[C@@H]2C(C)(C)O)C(O)[C@@]2(C)C4CCC5C(C)(C)[C@@H](O[C@H]6OC[C@H](O)[C@@H](O)[C@@H]6O)CC[C@@]56C[C@@]46CC[C@]2(C)C13 (stereo not given in full) | -3.8% (inactive) | 0% | -1.51% | -4.39% | -13.7% | -0.709%
Cn1c(=O)c2ccc(C(=O)NC3CCCCC3)cc2n2c(SCc3cccc(Cl)c3)nnc12 | 2.97% (inactive) | 2.72% | 0.691% | 2.66% | 1.84% | 5.9%
COc1ccc2cc3n(c2c1)CC(C)(C(=O)NC1CCCC1)N(CCc1ccc(SC)cc1)C3=O (stereo not given) | -1.16% (inactive) | 0.148% | 0% | 3.11% | -0.661% | -4.18%
CC(F)(F)CN1CCOc2c(nn(-c3ccccc3Cl)c2-c2ccc(Cl)cc2)C1=O | -4.89% (active) | -72.3% | -2.43% | -6.67% | -49.1% | -14.4%
CC1(C)CCC(C)(C)c2cc3c(cc21)Sc1ccccc1N=C3c1ccc(C(=O)O)cc1 | 9.33% (inactive) | 1.76% | 4.41% | 11.6% | -26.9% | 3.91%

SMILES | activity change, negative = inhibition [1] | activity change, negative = inhibition [2] | activity change, negative = inhibition [3] | activity change, negative = inhibition [4] | activity change, negative = inhibition [5] | activity change, negative = inhibition [6]
CCC(CC)C(=O)NC[C@H]1O[C@@H](CC(=O)N2CCC(C)CC2)[C@H](O)[C@@H]1O | 0.159% (inactive) | -5.41% | -3.2% | 0.02% | -4.29% | -0.431%
COC(=O)CCc1cc2ccoc2c(OC)c1O[C@@H]1O[C@H](CO)[C@@H](O)[C@H](O)[C@H]1O | 2.02% (inactive) | 2.54% | 4.92% | 10.2% | -6.92% | 6.11%
CC[C@@H](c1ccc(F)c(F)c1)n1c(C(=O)OC)c(-c2ccno2)[nH]c1=S | 6.91% (inactive) | 1.62% | 4.04% | 10.6% | -18.4% | -1.86%
CCC1CCCCN1C(=O)Cn1c(=O)oc2cc(S(=O)(=O)N3CCCC3)ccc21 (stereo not given) | 1.3% (inactive) | -2.17% | 1.65% | -2.01% | 0.211% | -0.075%
Oc1cc2c(cc1O)CN(C(=S)NCCc1ccc(Cl)cc1)CCC2 | 143% (active) | -83% | 4.04% | -4.18% | -9.24% | 0.975%
CCCC1c2ccc(C)n2CCN1C(=O)Nc1ccc(OCC)cc1 (stereo not given) | 1.32% (inactive) | 1.56% | 0% | -0.12% | 2.78% | 1.21%
CC1=C[C@@H](CNS(=O)(=O)c2cccc(C#N)c2)[C@H](C(C)C)C[C@H]1CC(=O)N(C)Cc1cccnc1 | -5.31% (inactive) | -4.49% | -3.45% | -4.55% | -23.9% | -6.65%
Cc1cc(C)c(S(=O)(=O)NCCc2nc(-c3ccc(Cl)cc3)n[nH]2)cc1C | -7.11% (inactive) | 0.532% | 3.01% | -1.1% | -4.42% | -1.52%
CC(C)NC(=O)c1ccccc1OCC1CCCN(Cc2cccnc2)C1 (stereo not given) | -0.392% (inactive) | -1.68% | -10.2% | -2.4% | -8.48% | -0.898%
O=C(Cn1nc2n(Cc3ccc(F)cc3)c(=O)c3ccccc3n2c1=O)c1cccc(Cl)c1 | 5.66% (inactive) | 4.51% | 0% | 7.94% | -8.66% | 4.49%
Cc1cc(C(=O)N2CCCCCC2CN2CCC(C)CC2)nn1C (stereo not given) | -10.6% (inactive) | 0.743% | 0.856% | 0.525% | -2.25% | -1.05%
COc1ccc(CNc2nc3c(S(=O)(=O)c4ccc(C)cc4)nnn3c3ccccc23)cc1 | -0.038% (inactive) | -2.81% | 0.613% | 3.99% | 0% | -4.71%
Cc1cc2c(F)c(Oc3ncnn4cc(OCC(C)O)c(C)c34)ccc2[nH]1 (stereo not given) | 3.68% (inactive) | 3.84% | 9.85% | 8.7% | -17.3% | -3.09%
CN1C(=O)C2(CCN(Cc3cccn3C)C2)c2ccccc21 (stereo not given) | -4.01% (inactive) | -11.7% | -5.16% | -17.5% | -15.9% | -0.794%
CCOc1ccc(N2C(=O)c3cc(-c4ccc(OC)cc4)nn3CC2(C)C(=O)NCc2ccccc2OC)cc1 (stereo not given) | 4.86% (inactive) | 7.45% | 4.82% | 9.26% | 5.96% | 0.163%
NCCCC(=O)N1CCN(C2CCNCC2)C(=O)C1 | -0.26% (inactive) | -0.497% | -3.99% | 1.59% | -1.96% | 0.025%
CCN1CCN(C(=O)Cn2nc(C)c3sc(-c4ccccc4)nc3c2=O)CC1 | -3.83% (inactive) | -9.13% | -4.75% | -2.34% | -11.6% | -11%
C[C@@H]1CC[C@]2(C(=O)O[C@@H]3O[C@H](CO)[C@@H](O)[C@H](O)[C@H]3O)CC[C@]3(C)C(=CCC4[C@@]5(C)C[C@@H](O)[C@H](O)[C@](C)(C(=O)O)C5CC[C@]43C)[C@@H]2[C@]1(C)O (stereo not given in full) | 4.37% (inactive) | 6.36% | 4.44% | 15.1% | -9.25% | 7.5%
O=C(CCc1nnc2n(Cc3ccc(Cl)cc3)c(=O)c3ccccc3n12)N1CCN(c2ccccc2F)CC1 | -4.23% (inactive) | -7.84% | 3.64% | -1.5% | -3.97% | -4.97%
CC(=O)N(C1CCOCC1)C1CCN(S(=O)(=O)c2ccc3c(c2)OCCO3)CC1 | 14.5% (inactive) | 6.17% | 0% | 15.9% | 5.83% | 10%
CN(CCc1ccccn1)c1ncccc1CNC(=O)C1CCc2ccccc21 (stereo not given) | -4.9% (inactive) | -5.71% | -6.23% | -3.62% | -10.6% | -5.62%
Cc1ccc(OCCC2CCN(C(=O)Cn3cnc4c3c(=O)n(C)c(=O)n4C)C2)cc1 (stereo not given) | -5.48% (inactive) | -7.34% | -5.09% | -2.32% | -21% | -7.16%
CCCCNC(=O)CCc1nnc2n(CC(C)C)c(=O)c3ccccc3n12 | 3.12% (inactive) | -1.98% | 4.49% | 5.26% | 4.71% | -0.917%
C/C=C\NC(=O)C1NC(=O)C(CC(N)=O)NC(=O)C(NC(=O)C(=O)C(C)CC)Cc2ccc(O)c(c2)-c2cccc3c2NC(=O)C3(O)C1O (stereo not given) | -7.46% (inactive) | -2.05% | -15.1% | -0.643% | -26.2% | -2.58%
O=C1NC(=NC2CCCC2)C2(CCCN([S+](=O)([O-])c3ccccc3)C2)N1c1cccnc1 (stereo not given) | -0.276% (inactive) | -3.99% | -4.94% | -1.01% | -11% | -21.7%
